# High-throughput results deposited in PubChem by National Center for Advancing Translational Sciences (NCATS).
# RGS12 GoLoco inh – inhibitors of human Gai1-RGS12 GoLoco interaction (red fluorophore) | Gai1:RGS12 GoLoco peptide FP, rhodamine, 10 min | Potency, µM (series often up to 61.6 µM), for inactives: at the highest dose activity, negative = inhibition, hits mostly inhibitors | 0.44% of 230,000 active | P63096; active = well fitted inhibition curve with a large enough effect, not every such curve was filed as active; inactive = no such curve, though single readings can be large or run the other way; note: potency is the fitted concentration of half-maximal effect; nearly all actives have a fitted effect of over 30% in size
# Target sequence (P63096 whole entry, looked up): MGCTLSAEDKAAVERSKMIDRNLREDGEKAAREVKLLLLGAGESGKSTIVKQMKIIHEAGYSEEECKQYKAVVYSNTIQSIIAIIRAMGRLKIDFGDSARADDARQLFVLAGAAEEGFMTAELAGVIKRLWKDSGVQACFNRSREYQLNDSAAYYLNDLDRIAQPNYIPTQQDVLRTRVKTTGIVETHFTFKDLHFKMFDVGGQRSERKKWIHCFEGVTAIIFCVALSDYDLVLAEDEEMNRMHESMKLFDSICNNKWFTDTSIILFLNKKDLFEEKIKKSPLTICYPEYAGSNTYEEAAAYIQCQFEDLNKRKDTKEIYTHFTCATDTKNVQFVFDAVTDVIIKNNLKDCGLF
# TRb-SRC2 inh – disrupts binding of human TR beta to SRC2. P10828. TRbeta-SRC2 peptide binding, fluorescence polarization; receptor liganded with 1 µM T3. Potency, µM (highest dose often 106 µM), inactives show at the highest dose activity change, negative = inhibition, most hits filed as inhibitors. 0.065% of 280,000 active; active = well fitted inhibition curve with a large enough effect; inconclusive = small, poorly fitted or top-dose-only effect, or effect the other way;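 note: potency is the fitted concentration of half-maximal effect; plate controls were bound peptide for no effect and peptide without receptor for full effect; nearly all actives have a fitted effect of over 50% in size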
#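 Each compound concentration gave % activity, normalized to unbound and bound Texas Red SRC2 controls, from polarization read after 5 hr ambient incubation with T3-loaded human TRb LBD.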
# FBPA coupling cs – coupling enzyme interference in Giardia aldolase counter-screen. coupling enzyme system counterscreen, AmpLite Red fluorescence. 0.67% of 290,000 active. activity change, negative = inhibition, % at 58.2 µM, hits read low; in the data active = activity change below about -30%
#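 Activity here indicates interference with the coupling reaction, not aldolase inhibition. Compounds at 57.5 uM final met coupling enzymes for 10 min at RT; substrate and AmpLite Red detection followed, with a 525/598 nm fluorescence read after 20 min.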
# TexasRed fluor – counter-screen for TRb-SRC2 inhibitors: fluorescence interference | TRb/SRC2 Texas Red total fluorescence interference | Potency, µM (doses to about 106 µM), for the others: top-dose fluorescence change, negative = quenching | 0.29% of 280,000 active | AID 1479; active = well fitted curve in either direction with a large enough effect; inconclusive = small, poorly fitted or top-dose-only effect; note: potency is the fitted concentration of half-maximal effect
#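 Flags fluorescent or light-absorbing compounds by total fluorescence, S + 2P, at 555 nm excitation and 632 nm emission. Mixture: 20 nM Texas Red SRC2 peptide, 0.6 uM human TRb LBD, 1 uM T3, 5% DMSO; compound exposure 5 h at ambient temperature.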
# An asterisk follows results filed as active; ? = inconclusive; . = no result shown; ! = not active in a repeat; [ ] = dose if it differs, or a comment. Only some compounds are listed: those with a hit (about 0.93% of all), similar ones and a draw of the others. Unless noted, % is set by controls: 0 for no effect and ±100 for the full control effect.
SMILES,RGS12 GoLoco inh,TRb-SRC2 inh,FBPA coupling cs,TexasRed fluor
CC1Cc2cc(S(=O)(=O)NCc3ccc(N(C)C)cc3)ccc2N1C(=O)C1CCC1 (configuration not stated),.,-11%,.,22µM*[quencher]
CCc1c(C)nc2c(OC)cccc2c1SCCC(=O)O,-4%,-24%[53 µM],15,0.79µM*[quencher]
C=CC(=O)OCC(C)OCC(C)OCC(C)OC(=O)C=C (configuration not stated),.,-3%[201 µM],.,-2%[201 µM]
Cc1cc(CCC(=O)O)c(C)cc1CCC(=O)O,-5%,-2%,2,-1%
Cc1ccc2ccccc2[n+]1CCCS(=O)(=O)[O-],-14%,8%,-4,2%
O=C1C([N+](=O)[O-])=C(O)c2cccc3cccc1c23,.,.,-51*,.
O=C(CC1N=C2c3ccccc3N=C(SCc3ccccc3F)N2C1=O)NCCc1ccccc1 (configuration not stated),.,-6%,.,1%
Cc1cc(=O)n(CCO)c(O)c1C#N,1%,-7%,-46*,4%
COC(=O)Oc1nsnc1N1CCOCC1,0%,-2%,-1,4%
COC(=O)c1ccc(-c2nc(O)c(C)s2)cc1,-5%,0%,2,-1%
CCOC(=O)c1c(C)oc2c1c1c(c3ccccc32)OCN(Cc2cccnc2)C1,14%,-6%,-57*,-2%
O=C(Cn1cnc2c(nc3n2CCCCC3)c1=O)Nc1ccc(F)c(Cl)c1,.,-7%,.,18µM*[quencher]
Oc1ccc(N=Cc2ccc(OCc3ccccc3)cc2)cc1,-103%,40µM*,-32*,13%
CN1C=CC2=C(C#N)C(N)C(C#N)(C#N)[C@H](c3ccccc3)[C@H]2C1 (some centres not stated),13%,-27%,-30*,2%
Cc1coc2c1C(=O)C(=O)c1c-2ccc2c1CCCC2(C)C,4%,-7%,-40*,-4%
c1ccc(-c2cn(-c3ccccc3)c3[n+]2CCS3)cc1,-13%,-1%,3,-1%
CC[n+]1cccc(-c2nc3ccccc3s2)c1,10µM*,2%,0,1%
COC(=O)CCCC1=CC2=C(c3ccccc3)C(=O)C(C)(OC(=O)C3CCCC3)C(=O)C2=CN1CCN1CCOCC1 (configuration not stated),-1%[14.2 µM],-1%[11.2 µM],-35*!,-1%[11.2 µM]
CCCC12CN3CC(CCC)(CN(C1)C3c1c(C)[nH]c(=O)[nH]c1=O)C2=O (configuration not stated),.,3%,.,-1%
CC1(C)OC(=O)C(=Cc2ccc(-c3ccc(Cl)c(C(=O)O)c3)o2)C(=O)O1,4%,2%,0,-4%
Nc1nc(N)nc(CC(=O)O)n1,8%[14.2 µM],.,.,.
CCOC(=O)c1c(C)oc2c1c(C(c1cccnc1)N1CCOCC1)c(O)c1ccccc12 (configuration not stated),12%,-4%,-44*,-2%
Oc1ccc2ccccc2c1C=NCc1ccccc1,-10%,?,-32*,-27%
Cc1ccc(N(C)C)cc1,-4%,0%,.,-4%
CCOC(=O)c1c(C)oc2c1cc(O)c1ccccc12,6%,3%,-14,-1%
SMILES,RGS12 GoLoco inh,TRb-SRC2 inh,FBPA coupling cs,TexasRed fluor
COc1cc(C)c(CNc2cccc(C)c2)cc1C,-12%,7%,1,0%
O=CN/N=C/c1c(O)ccc2ccccc12,8%,1%,-3,-4%
O=C(O)CCC(=O)N1c2ccccc2NC2=C(C(=O)CC(c3ccc(F)cc3)C2)C1c1ccc([N+](=O)[O-])o1 (configuration not stated),2%,1%,-1,-1%
CCOC(=O)c1c(NC(=O)COc2cccc(C)c2C)sc2c1CCC(CC)C2 (configuration not stated),.,1%,.,1%
COc1ccccc1N=Nc1ccc(O)c2ncccc12,.,.,-27,.
O=S(=O)(Nc1cccc(Cl)c1)c1ccc2[nH]c3c(c2c1)CCCCCC3,.,-15%,.,126µM*[quencher]
Cc1cccc(Cn2c(C)c(C)c3cc(C(=O)NCc4ccco4)ccc32)c1,.,0%,.,0%
Cc1oc2c(c1C(=O)N1CCC(C)CC1)C(=O)c1ccccc1C2=O,-16%,8%,-46*,-1%
N[C@@H](Cn1cc(F)c(=O)[nH]c1=O)C(=O)O,-2%,6%,3,-3%
CC(=O)Nc1sc(N/N=C/c2ccc(C)cc2)nc1-c1ccc(C)cc1,-16%,-4%,-3,-2%
Cc1nc(SCCOc2ccccc2)[nH]c(=O)c1Cc1ccccc1,-10%,-2%,2,1%
CC(=O)c1cccc(NS(=O)(=O)c2cc(-c3onc(C)c3C)ccc2C)c1,.,0%,.,0%
C[N+]1(CCCC[N+]2(C)CCCCCCC2)CCCCCCC1,7%[14.2 µM],.,.,.
CCC(C(=O)N1CCN(c2cc(Cl)ccc2C)CC1)n1nc(C)c2sc3ccccc3c2c1=O (configuration not stated),.,-1%,.,0%
Cc1c(C(=O)Nc2cccc(Cl)c2)sc2nc3n(c(=O)c12)N=C(c1cccc(Br)c1)CS3,.,-2%,.,-5%
CCN(c1ccccc1)c1cc2ccccc2c(=O)[nH]1,.,.,-34*,.
CC(C)c1ccc(Cn2ccc3c4c(N)nc(NC5CC5)nc4ccc32)cc1,3%,-4%,-9,0%
C[N+](C)(C)CCC(=O)c1cccc2ccccc12,25µM*!,2%,.,1%
COc1cccc(N2CC(NC(=O)C3CC3)CC2=O)c1 (configuration not stated),.,-4%,.,0%
O=c1n(Cc2ccc([N+](=O)[O-])cc2)c2ccccc2c2nc(-c3ccccc3)nn12,.,-21%,.,100µM*[quencher]
Oc1ccc(NCc2ccccc2OCc2ccccc2)cc1,-12%,35µM*,-48*,50µM*![fluorescent]
Cc1ccccc1NC(=O)c1c(C)oc2ccc(O)c(CN3CCCC(C)C3)c12 (configuration not stated),.,-8%,.,6%
N#CC1=C(N)C(C#N)(C#N)C(c2cccnc2)C2CCCC=C12 (configuration not stated),5%,3%,-36*,6%
COc1ccc2nc(-c3ccco3)c(-c3ccco3)nc2c1,10%,3%,-32*,?
CC(=O)N1CCc2cc(Br)cc(S(=O)(=O)N3CCC(C)CC3)c21,.,1%,.,-4%
SMILES,RGS12 GoLoco inh,TRb-SRC2 inh,FBPA coupling cs,TexasRed fluor
CCOc1ccc(NC(=O)c2c(C)oc3nc(C)nc(N4CCOCC4)c23)cc1,.,-2%,.,3%
CN(C)/C=C1\C=C2C(=O)c3ccccc3N2C1=O,13µM*,6%,-1,-6%
O=C1C(Cl)=C(Nc2ccccc2)C(=O)c2ccccc21,9%,-7%,-33*,3%
COc1ccc(N(Cc2cccs2)C(=O)Nc2ccccc2)cc1,.,0%,.,-9%
CCC(=O)N(CC)C1=C(O)c2ccccc2C(=O)C1=O,-34%,-2%,-61*,-5%
O=C(Nc1cccc2nsnc12)c1ccc(-c2cccc(Cl)c2)o1,52%,3%,-40*,0%
CN(C)CCc1cc2c(c3c1ccc1ccccc13)OCO2,3%,5%,-36*!,0%
Cc1cc(C)c(Cn2c3ccccc3c3cnn(CC(=O)N4CCCCCC4)c(=O)c32)c(C)c1,.,12%,.,-3%
NCCC[C@@H](CC(=O)N[C@@H]1CCNC[C@H]1C(=O)N[C@H](CC(=O)N[C@@H](CCC(=O)O)CC(=O)O)Cc1c[nH]c2ccccc12)NC(=O)C[C@H](Cc1c[nH]c2ccccc12)NC(=O)[C@@H]1CCCC[C@H]1N,-1%,-4%,0,-2%
